Source: PubChem (several laboratories)
Measles CPE: protection of cells from measles virus; Measles virus-infected cells, CPE protection, absorbance; protection (pct of control), % at 4 µM; hit rate 1.5% among 140,000; AID 841; in the data active means protection mostly above about 24%, no sharp cut-off; inactive means mostly below about 26%
CYP2C19 inh: human CYP2C19 inhibition; inhibition, % at 5 µM; hit rate 21% among 96,000; CYP2C19 Supersomes, luciferin-H EGE luminescence, 30 min;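 active means CYP2C19 inhibition above a set limit at 5 µM in the primary screen, cut at about 50% in these data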;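 further: plate controls were negative control wells for no effect and 2.5 mM tranylcypromine positive control for full effect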
Target sequence (P33261 whole entry, looked up): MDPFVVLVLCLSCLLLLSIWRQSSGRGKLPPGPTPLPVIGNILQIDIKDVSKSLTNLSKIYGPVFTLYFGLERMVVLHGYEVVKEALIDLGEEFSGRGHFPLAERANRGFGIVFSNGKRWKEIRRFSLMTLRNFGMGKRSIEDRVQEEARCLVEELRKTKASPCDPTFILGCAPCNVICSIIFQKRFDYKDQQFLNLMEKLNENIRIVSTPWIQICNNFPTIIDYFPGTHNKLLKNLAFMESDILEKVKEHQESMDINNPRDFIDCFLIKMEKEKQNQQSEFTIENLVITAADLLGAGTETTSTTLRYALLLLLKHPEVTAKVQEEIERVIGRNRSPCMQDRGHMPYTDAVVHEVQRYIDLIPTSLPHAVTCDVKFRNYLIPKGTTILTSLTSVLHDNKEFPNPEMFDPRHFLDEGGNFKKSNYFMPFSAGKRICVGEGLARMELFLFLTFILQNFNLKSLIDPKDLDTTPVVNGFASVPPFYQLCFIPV
CYP2C9 activ: increases human cytochrome P450 2C9 activity. recombinant CYP2C9, luciferin-H conversion, luminescence; active compounds read high; factor 1 = untreated enzyme, 0 = blocked. P11712. activation factor at 5 µM. hit rate 1.4% among 96,000;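 active means activation factor of 2 or more for CYP2C9 at a 5 µM dose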;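 further: 0 = sulfaphenazole-blocked wells and 1 = vehicle-only wells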
CYP2C9 inhib: blocks human cytochrome P450 2C9; P11712; CYP2C9 Supersomes, luciferin-H conversion, luminescence; inhibition, % at 5 µM; hit rate 20% among 96,000; AID 777;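 active means blocking of liver enzyme CYP2C9 beyond about 50% at 5 µM, limit read from the data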
CYP2C19 activ: activators of human cytochrome P450 2C19; 96,000 tested, under 10 active; activation factor at 5 µM; P33261; recombinant CYP2C19, luciferin-H EGE luminescence; active compounds read high; 0 = fully inhibited enzyme, 1 = untreated enzyme; AID 1025;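 active means activation factor of at least 2 at 5 µM in the primary screen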;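 further: 0 = wells with 2.5 mM tranylcypromine and 1 = vehicle-only wells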
The depositor's hits bear a star. Rows were chosen to be rich in hits. Some 22% of all compounds tested hit in one or more screens of this group.

Screening CC(=O)c1ccc(NC(=O)/C(=C\c2ccccc2)NC(=O)/C=C/c2ccccc2)cc1 returned Measles CPE 7, CYP2C19 inh 12, CYP2C9 activ 0.5, CYP2C9 inhib 53* and CYP2C19 activ 0.9.
COc1ccc(OC)c2c(C)cc(C)nc12 was read as Measles CPE 11.
`CCc1cccc(NC(=O)CCCSc2nc3ccccc3[nH]2)c1` gave Measles CPE 8.
Screening Cc1onc(-c2ccccc2)c1C(=O)N/N=C/c1cc2c(cc1Br)OCO2 returned Measles CPE 6.
CC/C(=N\O)c1c(O)c2c(n(-c3ccccc3)c1=O)CCCC2 was read as Measles CPE 4.
For O=C(NCCc1ccccc1)c1cnc2ccccn2c1=O the results were Measles CPE 14, CYP2C19 inh 55*, CYP2C9 activ 0.8, CYP2C9 inhib 21 and CYP2C19 activ 0.5.
CN(C)S(=O)(=O)N1CCN(S(=O)(=O)c2ccccc2)CC1 was read as Measles CPE 5, CYP2C19 inh 80*, CYP2C9 activ 0.4, CYP2C9 inhib 58* and CYP2C19 activ 0.2.
`Cc1c(Br)cc(C(=O)OC2CCN(C)CC2)c(C)c1C` gave Measles CPE 6, CYP2C19 inh 22, CYP2C9 activ 2.3*, CYP2C9 inhib -126 and CYP2C19 activ 0.8.
C=CCn1c(SCc2ccc(C#N)cc2)nnc1-c1cccc(OC)c1 was read as Measles CPE 15, CYP2C19 inh 91*, CYP2C9 activ 0.4, CYP2C9 inhib 64* and CYP2C19 activ 0.1.
For CCCC(C)NS(=O)(=O)c1ccc(OC)c(C)c1 (centres undefined) the results were Measles CPE 3, CYP2C19 inh 81*, CYP2C9 activ 1.8, CYP2C9 inhib -84 and CYP2C19 activ 0.2.
`Cc1ccc(NC(=O)N2CCC(C(=O)NCC(C)C)CC2)cc1` gave Measles CPE 13, CYP2C19 inh -22, CYP2C9 activ 1.2, CYP2C9 inhib -16 and CYP2C19 activ 1.2.
`COC(=O)c1cc(NC2c3ccccc3C(=O)N2CCN2CCOCC2)cc(C(=O)OC)c1` (centres undefined) gave Measles CPE 15, CYP2C19 inh 98*, CYP2C9 activ 0.6, CYP2C9 inhib 36 and CYP2C19 activ 0.
`O=C(CCC1CCCCC1)NCc1ccccn1` gave Measles CPE 4.
CCOc1ccccc1NC(=O)C1CCN(S(=O)(=O)c2cccc3cccnc23)CC1 was read as Measles CPE 0, CYP2C19 inh 93*, CYP2C9 activ 1.6, CYP2C9 inhib -58 and CYP2C19 activ 0.1.
`O=S(=O)(/N=C(/Nc1ccc(F)c(F)c1F)c1ccccc1)c1ccccc1` gave Measles CPE 4.
For COC(=O)C1CCCN1S(=O)(=O)c1ccc2ccccc2c1 (centres undefined) the results were Measles CPE 7, CYP2C19 inh 38, CYP2C9 activ 2.7*, CYP2C9 inhib -169 and CYP2C19 activ 0.6.
For CCn1c(SCc2ccc(C(=O)OC)o2)nc2sc3c(c2c1=O)CCCC3 the results were Measles CPE 5, CYP2C19 inh 21, CYP2C9 activ 0.5, CYP2C9 inhib 49 and CYP2C19 activ 0.8.
COc1cc(NC(=O)Cn2nc(Cc3cccnc3)c3ccccc3c2=O)cc(OC)c1OC was read as Measles CPE 4, CYP2C19 inh 54*, CYP2C9 activ 0.4, CYP2C9 inhib 62* and CYP2C19 activ 0.5.
O=C1C(=O)N(CCOCCO)C(c2ccccn2)/C1=C(\O)c1ccccc1 (centres undefined) was read as Measles CPE 6, CYP2C19 inh -14, CYP2C9 activ 1.1, CYP2C9 inhib -6 and CYP2C19 activ 1.1.
Screening CCOC(=O)C1=C(CSc2nc(-c3ccccc3)ccc2C#N)OC(N)=C(C#N)C1c1ccccc1 (centres undefined) returned Measles CPE 6, CYP2C19 inh 59*, CYP2C9 activ 0.1, CYP2C9 inhib 92* and CYP2C19 activ 0.4.
COc1ccc(CNC(=O)c2cccc(N3CCCC3=O)c2)cc1 was read as Measles CPE 0, CYP2C19 inh 72*, CYP2C9 activ 0.3, CYP2C9 inhib 71* and CYP2C19 activ 0.3.
`COC(=O)c1ccccc1OCC(=O)N1CCN(c2ccc(OC)cc2)CC1` gave Measles CPE 2, CYP2C19 inh 19, CYP2C9 activ 0.9, CYP2C9 inhib 12 and CYP2C19 activ 0.8.
Screening C=CCNC(=O)C12CC3(C)CC(C)(CC(C)(C3)C1)C2 returned Measles CPE 13, CYP2C19 inh 54*, CYP2C9 activ 0.9, CYP2C9 inhib 10 and CYP2C19 activ 0.5.
Screening CCOC(=O)C1CCCN(C(=O)c2ccc(CS(=O)(=O)c3ccc(C)cc3)o2)C1 (centres undefined) returned Measles CPE 8, CYP2C19 inh 11, CYP2C9 activ 0.2, CYP2C9 inhib 83* and CYP2C19 activ 0.9.
Cc1ccc(-n2nnnc2-c2cnc3cc4c(cc3c2C)OCO4)cc1 was read as Measles CPE 4, CYP2C19 inh 19, CYP2C9 activ 0.8, CYP2C9 inhib 22 and CYP2C19 activ 0.8.
For CCCCN(C)CCNC(=O)c1ccc2c(c1)NC(=O)C(N1CCCCC1)S2 (centres undefined) the results were Measles CPE 12, CYP2C19 inh -9, CYP2C9 activ 0.9, CYP2C9 inhib 5 and CYP2C19 activ 1.1.
Screening CCOC(=O)CSC1=C(C#N)C(c2ccc(Cl)cc2)C(C(=O)OC)C(=O)N1 (centres undefined) returned Measles CPE 13, CYP2C19 inh 40, CYP2C9 activ 0.6, CYP2C9 inhib 41 and CYP2C19 activ 0.6.
`Cc1ccc(O)c(NC(=O)c2cc3nc4c(c(C(F)(F)F)n3n2)CCc2ccccc2-4)c1` gave Measles CPE 6, CYP2C19 inh -7, CYP2C9 activ 1, CYP2C9 inhib 3 and CYP2C19 activ 1.1.
Screening COc1cccc(/C=N/NC(=O)C(=O)Nc2ccccc2OC(F)(F)C(F)F)c1O returned Measles CPE 13.
COC(=O)c1ccc(NC(=O)CNC(=O)C2CCCCC2)cc1 was read as Measles CPE 9, CYP2C19 inh -2, CYP2C9 activ 0.6, CYP2C9 inhib 37 and CYP2C19 activ 1.
For Cc1ccc(SC(C)C(=O)Nc2cccc(N(C)S(C)(=O)=O)c2)cc1 (centres undefined) the results were Measles CPE 33*, CYP2C19 inh 61*, CYP2C9 activ 0.2, CYP2C9 inhib 83* and CYP2C19 activ 0.4.
For COc1ccccc1NC(=O)COC(=O)c1cnccn1 the results were Measles CPE 7, CYP2C19 inh 12, CYP2C9 activ 0.7, CYP2C9 inhib 32 and CYP2C19 activ 0.9.
O=C(C1CC1)N1CCc2cc(S(=O)(=O)N(CCO)Cc3ccccc3)ccc21 was read as Measles CPE 2.
Clc1cccc(-c2ccc(/C=N/n3cnnc3)o2)c1 was read as Measles CPE 10, CYP2C19 inh 51*, CYP2C9 activ 0.8, CYP2C9 inhib 25 and CYP2C19 activ 0.5.
For Cc1ccc(S(=O)(=O)Cn2nnnc2C(c2ccccc2)N2CCN(c3ncccn3)CC2)cc1 (centres undefined) the results were Measles CPE 2, CYP2C19 inh 98*, CYP2C9 activ 0.1, CYP2C9 inhib 94* and CYP2C19 activ 0.
Screening O=C(Cn1nc(Cc2cccnc2)c2ccccc2c1=O)NCc1ccc(F)cc1 returned Measles CPE 18, CYP2C19 inh 58*, CYP2C9 activ 0.2, CYP2C9 inhib 83* and CYP2C19 activ 0.4.
